For seven sequences, PBM binding z-score results are on record in the supplement of paper PMC6555819.

Holding throughout (assay): PBM binding z-score (relative to random genomic background probes); higher = stronger binding; sequences stand for … in GC…GCGATTGACAGCGTAGAATGAAGG
Test [1] concerns RARb homodimer (NR concentration 270 nM). The gist of the method:
(§1)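 Antibodies against each partner of ligand-free nuclear receptor dimers (one per run) detected binding on custom Agilent 4×180K protein-binding microarrays after 1 h incubation. The double-stranded probes had 34-nt variable regions carrying direct-repeat seeds, single-nucleotide variants, half-site ablations and random human genomic background sequences. Binding z-scores, from regression-normalized fluorescence, use the random background probes as reference.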

For test [2], the system named is RARg:RXRa (NR concentration 270 nM, RXRa partner concentration 90 nM). In a few lines: as §1
Test [3] relates to RARg homodimer (NR concentration 270 nM). The gist of the method:
as §1

Test [4] relates to RXRa DBDmut IVT, anti-RXR (DBD mutation: RXRa K156A/R161A, NR concentration 90 nM). The gist of the method: as §1
The test system of test [5] is RXRa homodimer (NR concentration 180 nM). In a few lines: as §1
Test [6] relates to THRa:RXRa (NR concentration 90 nM, RXRa partner concentration 90 nM). In a few lines:
as §1

Test [7] deals with THRa homodimer (NR concentration 90 nM). In a few lines:
as §1

Test [8] concerns VDR homodimer (NR concentration 270 nM). The gist of the method: as §1

As for GGAACGAGGGCCTTCGAGTTGATAGCATGGCGAT, the PBM binding z-score is -1.03 in test [1]; -0.45 in test [2]; -0.368 in test [3]; 0.207 in test [4]; -0.125 in test [5]; 0.262 in test [6]. Further, the PBM binding z-score in test [7] was -1.24; in test [8] it was -0.335.
TTACCAAGGTGAAGGTCGTTGCTCCCTCTGTAGA: the PBM binding z-score worked out at 2.04 in test [1]; 1.25 in test [2]; 1.15 in test [3]; 0.573 in test [4]; 1.59 in test [5]; 2.37 in test [6]. Moreover, the PBM binding z-score in test [7] worked out at 1.06; in test [8] it was 1.43.
For the sequence AGAACGAGCGCACGCTGAGTTGATAGCAGAGTAG, the PBM binding z-score was -1.25 in test [1]; -0.476 in test [2]; -0.51 in test [3]; -0.346 in test [4]; -0.489 in test [5]; -0.752 in test [6]. The results for the PBM binding z-score in test [7] and in test [8] were -1.21 and -0.599, respectively.
As to GCTTGTACATCAAGGTTAAGAAAGACTAAGCTAA, the PBM binding z-score is 0.275 in test [1]; 0.435 in test [2]; 0.375 in test [3]; -0.122 in test [4]; 0.599 in test [5]; 0.997 in test [6]. In addition, the PBM binding z-score in test [7] was -0.187; in test [8], -0.281.
With TCTTGTAGATCAAGCAGGCTAAGAAAGCCTGAGT, the PBM binding z-score in test [1] was -0.885; in test [2], -0.605; in test [3], -0.521; in test [4] it was 0.402; in test [5] it was -0.67; in test [6], -0.805. For the same sequence, the PBM binding z-score was -0.733 in test [7] and -0.349 in test [8].
For TTACCAAGGTGTAGGTCGTTGATCCCTCTGTAGA, the PBM binding z-score was 0.426 in test [1]; 0.051 in test [2]; -0.436 in test [3]; -0.0196 in test [4]; 0.497 in test [5]; 0.442 in test [6]. Also, the results for the PBM binding z-score in test [7] and in test [8] were 0.121 and 0.0922, respectively.
For the sequence TGGCCTAGGTCATTGGGCCAGTATAGTACGCATC, the PBM binding z-score in test [1] was 2.71; in test [2] it was 3.81; in test [3], 4.21; in test [4], 0.818; in test [5], 2.68; in test [6], 2.71. Moreover, the PBM binding z-score in test [7] came out at 0.295; in test [8], 0.451.
